Here are results for 18 molecules from PubChem BioAssay (NCATS).

Assay [1] has as its system CAOV3. As to the kind of experiment: Primary qHTS to identify gynecologic anti-cancer compounds using libraries of approved drugs and bioactive compounds (AID 1345084). Also: nearly all actives have a fitted effect of over 55% in size. The following applies: Gynecologic cancer cell panel viability, ATPlite luminescence, 48 h; series mostly up to 57.5 µM. The method, boiled down: (§1)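 Luminescence from the ATPlite ATP-monitoring reagent indicates viable cell number; lower signal means cytotoxicity. Cells received compound 16 h after seeding and were exposed for 48 h across five concentrations.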
(In general: qHTS replaces the single test concentration by a dilution series.)

In assay [2] the test system is CASKI. The description is as above. The following applies: Gynecologic cancer cell panel viability, ATPlite luminescence, 48 h; series mostly up to 57.5 µM. An outline of the steps: as §1
(In ATP-based viability assays light output follows the ATP content of the culture.)

Assay [3] deals with Es-2. The assay is described as above. Particulars: Gynecologic cancer cell panel viability, ATPlite luminescence, 48 h; series mostly up to 57.5 µM. The method, boiled down:
as §1

The test system of assay [4] is HeLa. The assay is described as above. The following applies: Gynecologic cancer cell panel viability, ATPlite luminescence, 48 h; series mostly up to 57.5 µM. The method, boiled down: as §1
The test system of assay [5] is Hek293T. Described as above. The following applies: Gynecologic cancer cell panel viability, ATPlite luminescence, 48 h, control line for the selectivity index; series mostly up to 57.5 µM. The method, boiled down: as §1
In assay [6] the test system is OV90. Described as above. Particulars: Gynecologic cancer cell panel viability, ATPlite luminescence, 48 h; series mostly up to 57.5 µM. The method, boiled down: as §1
Assay [7] deals with PA-1. The assay is described as above. The following applies: Gynecologic cancer cell panel viability, ATPlite luminescence, 48 h; series mostly up to 57.5 µM. An outline of the steps: as §1
Assay [8] deals with Tov112D. The assay is described as above. The following applies: Gynecologic cancer cell panel viability, ATPlite luminescence, 48 h; series mostly up to 57.5 µM. The method, boiled down: as §1
For assay [9], the system named is C33A. Described as above. The following applies: Gynecologic cancer cell panel viability, ATPlite luminescence, 48 h; series mostly up to 57.5 µM. An outline of the steps: as §1
Assay [10] concerns JEG-3. The assay is described as above. Particulars: Gynecologic cancer cell panel viability, ATPlite luminescence, 48 h; series mostly up to 57.5 µM. The method, boiled down:
as §1

Assay [11] has as its system SKOV3. The description is as above. Particulars: Gynecologic cancer cell panel viability, ATPlite luminescence, 48 h; series mostly up to 57.5 µM. An outline of the steps: as §1
Assay [12] concerns Tov-21-G. Described as above. Particulars: Gynecologic cancer cell panel viability, ATPlite luminescence, 48 h; series mostly up to 57.5 µM. The method, boiled down: as §1
Assay [13] in a line: qHTS assay to identify inhibitors of the type 1 interferon - major histocompatibility complex class I in skeletal muscle: Counter screen cell viability and HiBit confirmation (AID 1347412). Also: nearly all actives have a fitted effect of over 60% in size. The following applies: iHSKM muscle cells + IFN-b, HiBiT or CellTiter-Glo, 24 h. An outline of the steps: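 After 24 h with human IFN-beta (4 ng/ml) and compound titrations (top 46 uM final, 1:3, 12 points), HLA-B HiBit myoblasts were lysed for either Nano-Glo HiBiT luminescence or CellTiter Glo viability on paired plates.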

Inconclusive results are not listed. A number with no mark means an inactive call. Activity calls are given as the source filed them. Calls follow the shape of the dose curve; as a rule, active = well fitted curve in the direction sought with a large enough effect; inconclusive = small, poorly fitted or top-dose-only effect, or another doubt; inactive = no such curve, though single readings can be large; an effect the other way counts as inactive or inconclusive.
% is scaled to controls: 0 for no effect and ±100 for the full control effect; potency is read from the fitted curve at half-maximal effect.

On to `Cc1nc(Nc2n[nH]c3c2CN(C(=O)NC(CN(C)C)c2ccccc2)C3(C)C)c2sccc2n1` (configuration not stated), for which the Potency is 1.41 µM (active) in assay [1]; 3.98 µM (active) in assay [2]; 7.94 µM (active) in assay [3]; 10 µM (active) in assay [4]; 7.94 µM (active) in assay [5]; 3.16 µM (active) in assay [6]. Further, the Potency is 0.316 µM (active) in [7] and 6.31 µM (active) in [8].

For the molecule `CC1(C)CC[C@]23CO[C@@]4(CCC5[C@@]6(C)CC[C@H](O[C@@H]7OC[C@H](O[C@@H]8O[C@H](CO)[C@@H](O)[C@H](O)[C@H]8O)[C@H](O)[C@H]7O[C@@H]7O[C@H](CO)[C@@H](O[C@@H]8O[C@H](CO)[C@@H](O)[C@H](O)[C@H]8O)[C@H](O)[C@H]7O)[C@@](C)(CO)C6CC[C@@]5(C)[C@]4(C)C[C@H]2OC2OCC(O)C(O)C2O)C3C1` (some centres not stated), the results for the activity change, negative = cytotoxicity in [9] and in assay [4] were -28.5% [at 6.55 µM] and -27.3% [at 6.55 µM], respectively.

`CC1=C(C(=O)O[C@@H]2O[C@H](COC3OCC(O)C(O)C3O)[C@@H](O)[C@H](O)[C@H]2O)C(C)(C)CCC1` (some centres not stated): the Potency entry in assay [1], in assay [2], in assay [3], in assay [4], in assay [5] and in [10] was “inactive” in each case. The Potency result in assay [6], in [7], in assay [11], in assay [12] and in assay [8] was “inactive” each time.

On to `Cc1ccccc1C#Cc1ccc(CCC(=O)O)cc1`, for which the Potency result in [9] was “inactive”. Also, the Potency in assay [12] is 17.8 µM (active).

Turning to `CC(=O)OC1C(=O)C2(C)C(O)CC3OCC3(OC(C)=O)C2C(OC(=O)c2ccccc2)C2(O)CC(OC(=O)C(O)C(NC(=O)c3ccccc3)c3ccccc3)C(C)=C1C2(C)C` (configuration not stated), the Potency entry in [9], in assay [5], in assay [6] and in assay [8] was “inactive” in each case. In addition, the Potency in [3] is 0.316 µM (active).

`Nc1ccc(/C=C/C(=O)NCc2cc3cc(-c4ccc(C(=O)N5CCC(F)(F)CC5)cc4)cc(-c4ccc(F)cc4)c3o2)cn1`: the Potency was 7.08 µM (active) in assay [9]; 4.47 µM (active) in [4]; 3.98 µM (active) in assay [5]; 1.58 µM (active) in [10]; 3.55 µM (active) in assay [6]; 1.41 µM (active) in assay [7]. In addition, the Potency in assay [11] was 1.78 µM (active); in [12], 3.16 µM (active).

As to `O=C(O)c1cc2cccc([N+](=O)[O-])c2[nH]1`, the Potency result in [1], in assay [2], in assay [3], in assay [4], in [5] and in assay [10] was “inactive” throughout. In addition, the Potency entry in [6], in assay [7], in assay [11] and in assay [12] was “inactive” throughout.

As to `O=S(=O)(NCC1CC1)c1ccc(Nc2nccc(N3CCCc4cc(O)ccc43)n2)cc1`, the Potency is 31.6 µM (active) in assay [9] and 10 µM (active) in [7]. Further, the Potency entry in assay [6] is “inactive”.

`CN1CCN(c2ccc(C(=O)Nc3n[nH]c4ccc(Cc5cc(F)cc(F)c5)cc34)c(NC3CCOCC3)c2)CC1`: the Potency entry in assay [9], in assay [3], in assay [5], in [10], in assay [12] and in [8] was “inactive” in each case. Also, the values for the Potency in assay [13] (HiBiT) and in assay [13] (Viability) were 17.6 µM (active) and 27.9 µM (active), respectively.

For the molecule `COc1ncc(Nc2ncc([C@@H](C)N3CCN(S(C)(=O)=O)CC3)cc2-c2nc(C)nc(N)n2)cc1F`, the Potency entry in [1], in assay [3], in assay [4], in assay [6], in [7] and in [8] was “inactive” in each case. The Potency in [2] is 0.398 µM (active); in assay [5], 1.26 µM (active); in assay [11], 0.398 µM (active).

As for `CN1c2ccccc2C(=O)N2CCC3c4ccccc4NC3C21` (configuration not stated), the Potency entry in assay [9] and in [6] was “inactive” throughout. In addition, the Potency is 5.62 µM (active) in assay [5]; 3.98 µM (active) in assay [10]; 4.47 µM (active) in assay [7]; 6.31 µM (active) in assay [12]; 1.78 µM (active) in assay [8].

On to `CC1(CCOC2OC(CO)C(O)C(O)C2O)CCC23OC2(C1)C(O)CC1C(C)(C(=O)O)CCCC13C` (configuration not stated), for which the Potency entry in assay [1], in [2], in assay [3], in assay [4], in assay [5] and in assay [10] was “inactive” throughout. Besides, the Potency entry in [6], in [11], in assay [12] and in assay [8] was “inactive” in each case.

In the case of `CC[C@]1(O)CC2CN(CCc3c([nH]c4ccccc34)[C@@](C(=O)OC)(c3cc4c(cc3OC)N(C=O)[C@H]3[C@@](O)(C(=O)OC)[C@H](OC(C)=O)[C@]5(CC)C=CCN6CC[C@]43[C@@H]65)C2)C1` (some centres not stated), in [1], the Potency result was “inactive”. Moreover, the Potency was 0.0891 µM (active) in assay [2]; 0.447 µM (active) in assay [3]; 0.282 µM (active) in [4]; 1.78 µM (active) in assay [6]; 0.126 µM (active) in [7]; 0.126 µM (active) in assay [12]. Besides, the Potency in assay [8] is 0.158 µM (active).

On to `O=C1N=C(N2CCOCC2)CN1c1ccc(Cl)cc1`, for which the Potency entry in assay [1], in assay [2], in assay [3], in assay [4], in assay [5] and in assay [10] was “inactive” throughout. The Potency entry in assay [6], in [7], in assay [11], in [12] and in assay [8] was “inactive” in each case.

In the case of `C[C@@H]1CCC2C(C)(C)[C@H](O)CC[C@]2(C)[C@@]12Cc1c(O)cc3c(c1O2)CNC3=O` (some centres not stated), the Potency entry in assay [1] was “inactive”.

For the molecule `CC(C)CCC[C@@H](C)[C@H]1CC[C@H]2[C@@H]3CC(=O)[C@H]4C[C@@H](O)CC[C@]4(C)[C@H]3CC[C@]12C`, the Potency result in assay [1], in assay [2], in assay [3], in [4], in assay [5] and in [10] was “inactive” throughout. Also, the Potency entry in assay [6], in assay [7], in [11], in assay [12] and in [8] was “inactive” throughout.

As for `O=C(c1cn(Cc2cncn2Cc2ccc(Br)cc2)cc1-c1cccc2ccccc12)N1CCOCC1`, the Potency entry in [9], in assay [3] and in assay [8] was “inactive” each time. In assay [11], the Potency was 17.8 µM (active).

As for `COc1cc(C(=O)NC2CCN(C)CC2)c(F)cc1Nc1ncc2c(n1)N(C1CCCC1)CC(F)(F)C(=O)N2C`, the Potency was 0.282 µM (active) in assay [9], 35.5 µM (active) in assay [3] and 0.158 µM (active) in assay [7]. Further, the activity change, negative = inhibition in [13] (Viability, at 45.9 µM (top of the series)) is -23.9%.
